Here are results for ten compounds from PubChem BioAssay (NCI).

Assay in all cases: NCI-60 one-dose screen, 48 h (100 = growth as untreated, 0 = no growth, -100 = all killed)
One assay relates to SR leukemia. Particulars: 10 µM unless noted.
A further assay relates to RPMI-8226 leukemia. Particulars: 10 µM unless noted.
A further assay concerns OVCAR-8 ovarian. The note with it: 10 µM unless noted.
Another assay has as its system OVCAR-5 ovarian. The note with it: 10 µM unless noted.
In the next assay the test system is OVCAR-4 ovarian. The note with it: 10 µM unless noted.
The test system of a further assay is SK-OV-3 ovarian. Particulars: 10 µM unless noted.
For the next assay, the system named is IGROV1 ovarian. Particulars: 10 µM unless noted.
A further assay deals with OVCAR-3 ovarian. The note with it: 10 µM unless noted.
A further assay deals with HS 578T breast. Particulars: 10 µM.
Another assay deals with NCI/ADR-RES ovarian. The note with it: 10 µM unless noted.
A further assay relates to T-47D breast. The note with it: 10 µM unless noted.
The subject of the next assay is BT-549 breast. Particulars: 10 µM unless noted.
The next assay has as its system MDA-MB-435 melanoma. Particulars: 10 µM unless noted.
The next assay deals with SW-620 colon. The note with it: 10 µM unless noted.
The subject of another assay is MCF7 breast. The note with it: 10 µM unless noted.
In a further assay the test system is HCT-116 colon. Particulars: 10 µM unless noted.
For another assay, the system named is HCC-2998 colon. The note with it: 10 µM.
A further assay concerns KM12 colon. Particulars: 10 µM unless noted.

The panel holds about 83,000 compounds, 20% with a hit somewhere; the sample as a whole holds those more often.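 Single-concentration screen, 48 h exposure, 96-well plates. Endpoint: percent growth. Below 10 = active.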 Values without a mark were called inactive. The source made the active and inactive calls.

Take `CCc1nc2cc(F)c(/C=C/C(=O)NO)cc2c(=O)n1CCc1ccccc1`: the growth in the assay with SR leukemia was 15.1%; with RPMI-8226 leukemia, 11%; in the assay on OVCAR-8 ovarian, 11.6%; in the assay on OVCAR-5 ovarian it was 23.6%; in the assay on OVCAR-4 ovarian, 15.4%; in the assay with SK-OV-3 ovarian, 1.17% (active). In addition, the growth in the assay with IGROV1 ovarian is 32.2%; in the assay with OVCAR-3 ovarian, 7.99% (active); with HS 578T breast, 43.3%; with NCI/ADR-RES ovarian it was 2.43% (active); in the assay with T-47D breast, 2.26% (active); in the assay on BT-549 breast, 28.8%. For the same compound, the growth with MDA-MB-435 melanoma is 23.8%; in the assay on SW-620 colon it was 9.97% (active); in the assay on MCF7 breast it was 12.3%; in the assay on HCT-116 colon, 5.01% (active); in the assay on HCC-2998 colon, 37.3%; in the assay with KM12 colon, 25.6%.

In the case of `COc1c(C(NC(=O)c2ccccc2)c2sccc2C)cc(Cl)c2cccnc12` (centres undefined), the growth in the assay on SR leukemia was 90%; with RPMI-8226 leukemia it was 89.1%; in the assay with OVCAR-8 ovarian, 96.8%; in the assay with OVCAR-5 ovarian, 96.6%; in the assay on OVCAR-4 ovarian, 112%; in the assay on SK-OV-3 ovarian it was 89.3%. Besides, the growth in the assay on IGROV1 ovarian was 106%; in the assay on OVCAR-3 ovarian it was 117%; in the assay on HS 578T breast it was 98.6%; in the assay with NCI/ADR-RES ovarian, 98.2%; in the assay with T-47D breast, 90.8%; in the assay on BT-549 breast, 97.1%. Moreover, the growth with MDA-MB-435 melanoma is 108%; in the assay on SW-620 colon it was 100%; in the assay on MCF7 breast, 100%; in the assay with HCT-116 colon it was 84.1%; in the assay on HCC-2998 colon, 112%; in the assay on KM12 colon it was 104%.

`Nc1c2c(c(O)c3c1=C(CO)C=N3)=NCCS2`: the growth in the assay with SR leukemia was 3% (active); in the assay with RPMI-8226 leukemia, -30.8% (active); in the assay with OVCAR-8 ovarian, -46.4% (active); in the assay with OVCAR-5 ovarian, -70.5% (active); with OVCAR-4 ovarian, -95.3% (active); in the assay with SK-OV-3 ovarian, -90.9% (active). Also, the growth in the assay with IGROV1 ovarian was -64.3% (active); with OVCAR-3 ovarian, -62.3% (active); in the assay on HS 578T breast, 5.57% (active); in the assay with NCI/ADR-RES ovarian it was -24.8% (active); in the assay with T-47D breast it was -42.5% (active); with BT-549 breast, -95.9% (active). For the same compound, the growth with MDA-MB-435 melanoma was -82% (active); with SW-620 colon, -76% (active); in the assay with MCF7 breast, -50.8% (active); in the assay on HCT-116 colon, -90.7% (active); in the assay on HCC-2998 colon it was -94.2% (active); with KM12 colon, -70.4% (active).

For the compound `CNC(=O)c1cnc(C)nc1-c1cc(C(C)(C)C)c(O)c(C(C)(C)C)c1`, the growth in the assay on SR leukemia was 85%; with RPMI-8226 leukemia it was 77.8%; in the assay with OVCAR-8 ovarian, 105%; in the assay on OVCAR-5 ovarian it was 102%; with OVCAR-4 ovarian, 89.7%; with SK-OV-3 ovarian it was 97.5%. The growth in the assay on IGROV1 ovarian is 103%; in the assay with OVCAR-3 ovarian, 116%; with HS 578T breast it was 106%; with NCI/ADR-RES ovarian, 110%; in the assay with T-47D breast, 99.3%; in the assay with BT-549 breast, 101%. Moreover, the growth with MDA-MB-435 melanoma is 98.5%; in the assay with SW-620 colon, 112%; with MCF7 breast it was 93.4%; with HCT-116 colon it was 96.3%; with HCC-2998 colon, 127%; in the assay with KM12 colon, 96.4%.

Consider `CC(C)n1c(NCCc2ccc(O)c(O)c2)nc2c1c(=O)n(C)c(=O)n2C`, for which the growth in the assay on SR leukemia is 87.2%; with RPMI-8226 leukemia, 77.4%; in the assay on OVCAR-8 ovarian, 104%; in the assay with OVCAR-5 ovarian, 79.2%; in the assay on OVCAR-4 ovarian it was 90.9%; with SK-OV-3 ovarian, 108%. Besides, the growth in the assay with IGROV1 ovarian is 110%; in the assay with OVCAR-3 ovarian, 102%; in the assay with HS 578T breast, 99.5%; in the assay with NCI/ADR-RES ovarian, 93.1%; with T-47D breast, 93.7%; with BT-549 breast it was 84.5%. Moreover, the growth in the assay on MDA-MB-435 melanoma was 98.5%; in the assay with SW-620 colon it was 102%; in the assay with MCF7 breast, 95.4%; in the assay with HCT-116 colon it was 97%; with HCC-2998 colon, 86.9%; in the assay with KM12 colon, 91%.

As for `C=CC(=O)N(C)[C@H]1C[C@H]2OC(C)(C1OC)n1c3ccccc3c3c4c(c5c6ccccc6n2c5c31)C(=O)NC4` (some centres undefined), the growth was -25.3% (active) in the assay on SR leukemia; -11.3% (active) in the assay on RPMI-8226 leukemia; 3.41% (active) in the assay with OVCAR-8 ovarian; 28.9% in the assay with OVCAR-5 ovarian; 42.2% in the assay on OVCAR-4 ovarian; -21.3% (active) in the assay with SK-OV-3 ovarian. Also, the growth is 13.7% in the assay with IGROV1 ovarian; -11.1% (active) in the assay on OVCAR-3 ovarian; -14.9% (active) in the assay on HS 578T breast; -1.79% (active) with NCI/ADR-RES ovarian; 16.5% in the assay with T-47D breast; -70.4% (active) with BT-549 breast. The growth with MDA-MB-435 melanoma was 6.02% (active); in the assay with SW-620 colon, 10.3%; in the assay with HCC-2998 colon, -48.1% (active); in the assay on KM12 colon it was 9.67% (active).

Take `COc1ccc(C2CC(=O)c3c(O)c(OC)c(OC)c(OC)c3O2)cc1O` (centres undefined): the growth in the assay on SR leukemia is 22.7%; with RPMI-8226 leukemia, 34.3%; in the assay on OVCAR-8 ovarian it was 26.8%; with OVCAR-5 ovarian, 81.1%; in the assay with OVCAR-4 ovarian, 47.9%; in the assay with SK-OV-3 ovarian, 40%. For the same compound, the growth with IGROV1 ovarian is 48.2%; with OVCAR-3 ovarian it was -5.96% (active); in the assay on HS 578T breast, 14.8%; with NCI/ADR-RES ovarian, 3.97% (active); in the assay on T-47D breast, 65.9%; in the assay with BT-549 breast, 64.6%. Moreover, the growth with MDA-MB-435 melanoma is -46.9% (active); in the assay with SW-620 colon, 20.2%; in the assay with MCF7 breast it was 24.8%; in the assay with HCC-2998 colon it was 12.7%; in the assay with KM12 colon it was 12.5%.

As for `COc1ccc2c(CCCc3ccc(Cl)cc3Cl)c3[n+](cc2c1OC)CCc1cc2c(cc1-3)OCO2`, the growth in the assay on SR leukemia was -38.6% (active); in the assay with RPMI-8226 leukemia, -24.5% (active); in the assay with OVCAR-8 ovarian, 0.597% (active); in the assay with OVCAR-5 ovarian, 28.9%; in the assay with OVCAR-4 ovarian it was 20.5%; in the assay on SK-OV-3 ovarian, -8.36% (active). Moreover, the growth in the assay with IGROV1 ovarian is -8.37% (active); in the assay on OVCAR-3 ovarian, -48.4% (active); in the assay with HS 578T breast, 32.9%; in the assay on NCI/ADR-RES ovarian it was 76.4%; in the assay with T-47D breast it was 3.35% (active); in the assay on BT-549 breast, -28% (active). The growth was -71.2% (active) with MDA-MB-435 melanoma; 4.21% (active) with SW-620 colon; 6.01% (active) in the assay with MCF7 breast; -83.7% (active) in the assay with HCC-2998 colon; -55.3% (active) in the assay with KM12 colon.

As for `CCN1CCN(Cc2ccc(NC(=O)Nc3nc(-c4cc(OC)c(OC)c(OC)c4)cs3)cc2C(F)(F)F)CC1`, the growth is -32.6% (active) in the assay with SR leukemia; -26% (active) in the assay with RPMI-8226 leukemia; 14.1% with OVCAR-8 ovarian; 71.3% in the assay with OVCAR-5 ovarian; 14.1% in the assay on OVCAR-4 ovarian; 36.1% in the assay with SK-OV-3 ovarian. Moreover, the growth with IGROV1 ovarian is 49.5%; in the assay on OVCAR-3 ovarian, 22.8%; in the assay with HS 578T breast, 40%; in the assay on NCI/ADR-RES ovarian it was -6.84% (active); in the assay with T-47D breast, -23.9% (active); with BT-549 breast, 45.3%. The growth in the assay on MDA-MB-435 melanoma is -51.4% (active); in the assay with SW-620 colon it was 3.34% (active); with MCF7 breast, -15.2% (active); with HCT-116 colon, -58% (active); in the assay on KM12 colon, -56.8% (active).

As for `COc1cc2cc(NCc3ccc(Cl)cc3)nc(C)c2cc1OC`, the growth was 18.7% in the assay with SR leukemia; 14.3% in the assay on RPMI-8226 leukemia; 40.9% in the assay with OVCAR-8 ovarian; 41.2% in the assay on OVCAR-5 ovarian; 82.3% in the assay with OVCAR-4 ovarian; 68% with SK-OV-3 ovarian. Besides, the growth was 43% in the assay on IGROV1 ovarian; 49.4% with OVCAR-3 ovarian; 70.5% in the assay with HS 578T breast; 33.6% in the assay with NCI/ADR-RES ovarian; 47.1% in the assay with T-47D breast; 30.8% in the assay with BT-549 breast. The growth in the assay on MDA-MB-435 melanoma is 10.9%; with SW-620 colon, 19.3%; with MCF7 breast, 51.8%; in the assay with HCC-2998 colon, 27.2%; with KM12 colon it was 37.2%.
